Experimental data reported in PubChem BioAssay AID1159580 (chemical genetic matrix, 2015).
The whole screen tested about 5,500 compounds, of which about 2,000 (36%) were called active. Roughly 18% stayed inconclusive and do not appear here. Rule as the data show it: active = normalized growth mostly below about 0.91 (no sharp cut-off); inconclusive = no clear call, values can overlap the other calls; inactive = mostly above about 0.92. Some of the results follow.

Experiment: chemical genetic growth profiling, strain panel (AID 1159580);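 also: tested at 20 µM; growth read once vehicle control cultures reached saturation at 30 °C; 1 = growth at the plate median or of vehicle wells; lower values mean less growth of the strain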
Conditions: growth OD

Measured: normalized growth

CC[C@H](CCC(C)[C@H]1CCC2C3CCC4C[C@@H](O)CC[C@]4(C)C3CC[C@@]21C)C(C)C (stereo partly drawn)
inactive: S. cerevisiae deletion strains, locus YKL009W, strain mrt4, stronger effect = lower value 1.02 | S. cerevisiae deletion strains, locus YKL068W, stronger effect = lower value 1.01 | S. cerevisiae deletion strains, locus YKL085W, strain MDH1 (second series), stronger effect = lower value 1.01 | S. cerevisiae deletion strains, locus YKL085W, strain MDH1, stronger effect = lower value 1.01 | S. cerevisiae deletion strains, locus YKL160W, strain elf1, stronger effect = lower value 1.02 | S. cerevisiae deletion strains, locus YKR001C, strain vps1, stronger effect = lower value 1.04 | S. cerevisiae deletion strains, locus YKR026C, strain gcn3, stronger effect = lower value 0.988 | S. cerevisiae deletion strains, locus YKR091W, strain srl3, stronger effect = lower value 0.992 | S. cerevisiae deletion strains, locus YLL001W, strain dnm1, stronger effect = lower value 1.01 | S. cerevisiae deletion strains, locus YLL026W, stronger effect = lower value 0.991 | S. cerevisiae deletion strains, locus YLL041C, strain sdh2, stronger effect = lower value 0.969 | S. cerevisiae deletion strains, locus YLR027C, strain aat2, stronger effect = lower value 0.987 | S. cerevisiae deletion strains, locus YLR039C, strain RIC1, stronger effect = lower value 0.995 | S. cerevisiae deletion strains, locus YLR058C, strain SHM2, stronger effect = lower value 1.01 | S. cerevisiae deletion strains, locus YLR102C, strain apc9, stronger effect = lower value 1.01 | S. cerevisiae deletion strains, locus YLR113W, strain HOG1, stronger effect = lower value 0.991 | S. cerevisiae deletion strains, locus YLR221C, strain rsa3, stronger effect = lower value 1.03 | S. cerevisiae deletion strains, locus YLR258W, strain gsy2, stronger effect = lower value 0.988 | S. cerevisiae deletion strains, locus YLR262C, strain YPT6 (second series), stronger effect = lower value 0.97 | S. cerevisiae deletion strains, locus YLR262C, strain YPT6, stronger effect = lower value 1.02 | S. cerevisiae deletion strains, locus YLR268W, strain sec22, stronger effect = lower value 1.02 | S. cerevisiae deletion strains, locus YLR320W, strain mms22, stronger effect = lower value 1.02 | S. cerevisiae deletion strains, locus YLR330W, strain CHS5, stronger effect = lower value 1.01 | S. cerevisiae deletion strains, locus YLR342W, strain FKS1 (second series), stronger effect = lower value 1.01 | S. cerevisiae deletion strains, locus YLR342W, strain FKS1, stronger effect = lower value 0.978 | S. cerevisiae deletion strains, locus YLR357W, strain rsc2, stronger effect = lower value 0.98 | S. cerevisiae deletion strains, locus YLR370C, strain arc18, stronger effect = lower value 0.98 | S. cerevisiae deletion strains, locus YLR371W, strain rom2, stronger effect = lower value 1.01 | S. cerevisiae deletion strains, locus YLR384C, strain iki3, stronger effect = lower value 0.986 | S. cerevisiae deletion strains, locus YLR418C, strain cdc73, stronger effect = lower value 1 | S. cerevisiae deletion strains, locus YML016C, strain PPZ1, stronger effect = lower value 1.01 | S. cerevisiae deletion strains, locus YML032C, strain rad52, stronger effect = lower value 1.01 | S. cerevisiae deletion strains, locus YML120C, strain ndi1, stronger effect = lower value 0.989 | S. cerevisiae deletion strains, locus YML124C, strain tub3, stronger effect = lower value 1.01 | S. cerevisiae deletion strains, locus YMR058W, strain fet3, stronger effect = lower value 0.967 | S. cerevisiae deletion strains, locus YMR078C, strain ctf18, stronger effect = lower value 1.01 | S. cerevisiae deletion strains, locus YMR125W, strain sto1, stronger effect = lower value 0.969 | S. cerevisiae deletion strains, locus YMR129W, stronger effect = lower value 0.982 | S. cerevisiae deletion strains, locus YMR205C, strain PFK2, stronger effect = lower value 1.01 | S. cerevisiae deletion strains, locus YMR223W, strain ubp8, stronger effect = lower value 0.988 | S. cerevisiae deletion strains, locus YMR231W, strain pep5, stronger effect = lower value 0.975 | S. cerevisiae deletion strains, locus YMR263W, strain SAP30, stronger effect = lower value 1.01 | S. cerevisiae deletion strains, locus YMR307W, strain GAS1, stronger effect = lower value 0.973 | S. cerevisiae deletion strains, locus YNL067W, strain RPL9B, stronger effect = lower value 1 | S. cerevisiae deletion strains, locus YNL071W, strain lat1, stronger effect = lower value 0.974 | S. cerevisiae deletion strains, locus YNL153C, strain GIM3, stronger effect = lower value 1 | S. cerevisiae deletion strains, locus YNL183C, strain NPR1, stronger effect = lower value 0.974 | S. cerevisiae deletion strains, locus YNL209W, strain ssb2, stronger effect = lower value 1 | S. cerevisiae deletion strains, locus YNL233W, strain BNI4, stronger effect = lower value 1 | S. cerevisiae deletion strains, locus YNL248C, strain rpa49, stronger effect = lower value 0.975 | S. cerevisiae deletion strains, locus YNL250W, strain rad50, stronger effect = lower value 1 | S. cerevisiae deletion strains, locus YNL271C, strain bni1, stronger effect = lower value 1.01 | S. cerevisiae deletion strains, locus YNL298W, strain CLA4, stronger effect = lower value 1.02 | S. cerevisiae deletion strains, locus YNL307C, strain MCK1, stronger effect = lower value 1.01 | S. cerevisiae deletion strains, locus YNL322C, strain KRE1 (second series), stronger effect = lower value 0.982 | S. cerevisiae deletion strains, locus YNL322C, strain KRE1, stronger effect = lower value 1 | S. cerevisiae deletion strains, locus YNR049C, strain mso1, stronger effect = lower value 0.984 | S. cerevisiae deletion strains, locus YNR052C, strain pop2, stronger effect = lower value 1.02 | S. cerevisiae deletion strains, locus YOL012C, strain htz1 0.67 | S. cerevisiae deletion strains, locus YOL147C, strain pex11, stronger effect = lower value 1 | S. cerevisiae deletion strains, locus YOR001W, strain rrp6, stronger effect = lower value 0.949 | S. cerevisiae deletion strains, locus YOR061W, strain CKA2, stronger effect = lower value 1.02 | S. cerevisiae deletion strains, locus YOR069W, strain VPS5, stronger effect = lower value 1.01 | S. cerevisiae deletion strains, locus YOR070C, strain gyp1, stronger effect = lower value 1.02 | S. cerevisiae deletion strains, locus YOR080W, strain dia2, stronger effect = lower value 0.988 | S. cerevisiae deletion strains, locus YOR083W, strain WHI5, stronger effect = lower value 1.03 | S. cerevisiae deletion strains, locus YOR106W, strain vam3, stronger effect = lower value 0.998 | S. cerevisiae deletion strains, locus YOR136W, strain idh2, stronger effect = lower value 1.01 | S. cerevisiae deletion strains, locus YOR144C, strain elg1, stronger effect = lower value 1.01 | S. cerevisiae deletion strains, locus YOR184W, strain ser1, stronger effect = lower value 1.02 | S. cerevisiae deletion strains, locus YOR231W, strain MKK1, stronger effect = lower value 1.01 | S. cerevisiae deletion strains, locus YOR265W, strain rbl2, stronger effect = lower value 1.02 | S. cerevisiae deletion strains, locus YOR270C, strain vph1, stronger effect = lower value 0.979 | S. cerevisiae deletion strains, locus YOR290C, strain snf2, stronger effect = lower value 0.995 | S. cerevisiae deletion strains, locus YOR316C, strain cot1, stronger effect = lower value 1.01 | S. cerevisiae deletion strains, locus YPL051W, strain arl3, stronger effect = lower value 0.995 | S. cerevisiae deletion strains, locus YPL055C, strain LGE1, stronger effect = lower value 1 | S. cerevisiae deletion strains, locus YPL078C, strain atp4, stronger effect = lower value 0.989 | S. cerevisiae deletion strains, locus YPL106C, strain sse1, stronger effect = lower value 0.994 | S. cerevisiae deletion strains, locus YPL240C, strain hsp82, stronger effect = lower value 0.987 | S. cerevisiae deletion strains, locus YPL241C, strain CIN2, stronger effect = lower value 1 | S. cerevisiae deletion strains, locus YPL256C, strain CLN2, stronger effect = lower value 1.02 | S. cerevisiae deletion strains, locus YPR119W, strain clb2, stronger effect = lower value 1.01 | S. cerevisiae deletion strains, locus YPR141C, strain kar3, stronger effect = lower value 1.01 | S. cerevisiae deletion strains, locus YPR163C, strain tif3, stronger effect = lower value 1.01 | S. cerevisiae deletion strains, locus YPR167C, strain met16, stronger effect = lower value 1 | S. cerevisiae deletion strains, strain wtn01, stronger effect = lower value 1.02 | S. cerevisiae strains, strain wild type, stronger effect = lower value 1.01
